The values below come from PubChem BioAssay (EPA / NIEHS).

Read-out in assay [1]: Vascular endothelial growth factor receptor 2 (Homo sapiens) (UniProt P35968)
Kind of assay: BSK_4H_VEGFRII: BioMAP Diversity Plus: 4H Assay for Vascular endothelial growth factor receptor 2 (VEGFR2) Biomarker Activity (AID 2283031).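 On AC50: cell-surface VEGFR2 protein level quantified by ELISA.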 As to conditions: primary human endothelial cells (HUVEC); actives raise or lower the signal. The gist of the method:
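ELISA read-out of VEGFRII in primary human umbilical vein endothelium, taken 24 h after chemical treatment. Responses are expressed relative to DMSO, with bidirectional fitting.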

Read-out in assay [2]: Human Leukocyte Antigen - DR isotype (HLADR), HLA-DRA (gene 3122)
Kind of assay: BSK_BE3C_HLADR: BioMAP Diversity Plus: BE3C Assay for Human Leukocyte Antigen - DR isotype (HLADR) Biomarker Activity (AID 2283032). As to conditions: primary human bronchial epithelial cells; actives raise or lower the signal. The gist of the method: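 ELISA read-out of HLA-DR on human lung bronchial epithelial primary cells, measured 24 h post-dosing. Both increases and decreases were scored relative to DMSO vehicle.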

Read-out in assay [3]: Vascular cell adhesion molecule 1 (VCAM1), VCAM1 (gene 7412)
Kind of assay: BSK_4H_VCAM1: BioMAP Diversity Plus: 4H Assay for Vascular cell adhesion molecule 1 (VCAM1) Biomarker Activity (AID 2283033).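 On outcome: cell-surface VCAM-1 protein measured by ELISA.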 As to conditions: primary human endothelial cells (HUVEC); actives raise or lower the signal. The gist of the method:
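ELISA read-out of VCAM-1 on human umbilical vein endothelium 24 hours after chemical dosing; gain or loss of signal was fitted relative to DMSO, with sulforhodamine B staining of parallel cultures flagging overt cytotoxicity.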

Read-out in assay [4]: Monokine induced gamma interferon (MIG), CXCL9 (gene 4283)
Briefly: BSK_BE3C_MIG: BioMAP Diversity Plus: BE3C Assay for Monokine induced gamma interferon (MIG) Biomarker Activity (AID 2283035).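 On outcome: MIG protein measured by ELISA in BE3C cultures after 24 h of dosing.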 To be noted: primary human bronchial epithelial cells; actives raise or lower the signal. The gist of the method:
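ELISA read-out of MIG in human lung bronchial epithelial primary cultures, 24 h post-dosing. Bidirectional curve fit vs DMSO baseline.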

Read-out in assay [5]: Plasminogen activator inhibitor-1 (PAI1), SERPINE1 (gene 5054)
Briefly: BSK_BE3C_PAI1: BioMAP Diversity Plus: BE3C Assay for Plasminogen activator inhibitor-1 (PAI1) Biomarker Activity (AID 2283037). To be noted: primary human bronchial epithelial cells; actives raise or lower the signal. The gist of the method: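 Primary human lung bronchial epithelial cells; chemical dosing; 24 h; PAI-1 measured by ELISA; bidirectional fit referenced to DMSO as negative control.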

Read-out in assay [6]: urokinase plasminogen activator (uPA), PLAU (gene 5328)
Kind of assay: BSK_BE3C_uPA: BioMAP Diversity Plus: BE3C Assay for urokinase plasminogen activator (uPA) Biomarker Activity (AID 2283038).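 On outcome: uPA protein level quantified by ELISA in cell cultures; uPA read one day after compound addition.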 To be noted: primary human bronchial epithelial cells; actives raise or lower the signal. An outline of the steps:
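Bronchial epithelial cells (human, primary); chemical 24 h; uPA by ELISA; bidirectional fit vs DMSO. SRB (0.1%, after 10% TCA fixation, 560 nm) in parallel cultures for cytotoxicity.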

Read-out in assay [7]: Urokinase-type plasminogen activator receptor (uPAR), PLAUR (gene 5329)
Briefly: BSK_BE3C_uPAR: BioMAP Diversity Plus: BE3C Assay for Urokinase-type plasminogen activator receptor (uPAR) Biomarker Activity (AID 2283039).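 On outcome: uPAR protein level measured by ELISA on the cells; cells exposed to compound for one day before measurement.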 To be noted: primary human bronchial epithelial cells; actives raise or lower the signal. An outline of the steps:
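Human bronchial epithelial primary cells; chemical exposure 24 h; uPAR by ELISA; bidirectional fit vs DMSO control.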

Read-out in assay [8]: Interleukin-6 (IL6), IL6 (gene 3569)
Briefly: BSK_CASM3C_IL6: BioMAP Diversity Plus: CASM3C Assay for Interleukin-6 (IL6) Biomarker Activity for (AID 2283040). To be noted: primary human coronary artery smooth muscle cells; actives raise or lower the signal.

Read-out in assay [9]: Tissue plasminogen activator (tPA), PLAT (gene 5327)
Briefly: BSK_BE3C_tPA: BioMAP Diversity Plus: BE3C Assay for Tissue plasminogen activator (tPA) Biomarker Activity (AID 2283041).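 On outcome: tPA level quantified by ELISA one day after compound addition.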 As to conditions: primary human bronchial epithelial cells; actives raise or lower the signal. The gist of the method: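 Primary human lung bronchial epithelial cultures receive test chemical; after 24 h, tPA is quantified by ELISA, and gain or loss of signal is fitted bidirectionally relative to DMSO baseline.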

Read-out in assay [10]: Interleukin-8 (IL8), CXCL8 (gene 3576)
Kind of assay: BSK_CASM3C_IL8: BioMAP Diversity Plus: CASM3C Assay for Interleukin-8 (IL8) Biomarker Activity (AID 2283042).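 Further: IL-8 protein level quantified by ELISA.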 As to conditions: primary human coronary artery smooth muscle cells; actives raise or lower the signal.

Read-out in assay [11]: Human Leukocyte Antigen - DR isotype (HLADR), HLA-DRA (gene 3122)
Briefly: BSK_CASM3C_HLADR: BioMAP Diversity Plus: CASM3C Assay for Human Leukocyte Antigen - DR isotype (HLADR) Biomarker Activity (AID 2283043).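 Further: cell-surface HLA-DR protein level quantified by ELISA.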 As to conditions: primary human coronary artery smooth muscle cells; actives raise or lower the signal.

Read-out in assay [12]: Macrophage colony-stimulating factor (MCSF), CSF1 (gene 1435)
Kind of assay: BSK_CASM3C_MCSF: BioMAP Diversity Plus: CASM3C Assay for Macrophage colony-stimulating factor (MCSF) Biomarker Activity (AID 2283044).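 Further: M-CSF protein amount quantified by ELISA after 24 h exposure.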 To be noted: primary human coronary artery smooth muscle cells; actives raise or lower the signal.

Read-out in assay [13]: Low-density lipoprotein receptor (LDLR), LDLR (gene 3949)
Kind of assay: BSK_CASM3C_LDLR: BioMAP Diversity Plus: CASM3C Assay for Low-density lipoprotein receptor (LDLR) Biomarker Activity (AID 2283045).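 Further: LDLR protein level on the cell surface quantified by ELISA.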 To be noted: primary human coronary artery smooth muscle cells; actives raise or lower the signal.

Read-out in assay [14]: Monocyte Chemoattractant Protein-1 (MCP1), CCL2 (gene 6347)
Briefly: BSK_CASM3C_MCP1: BioMAP Diversity Plus: CASM3C Assay for Monocyte Chemoattractant Protein-1 (MCP1) Biomarker Activity (AID 2283046).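 Further: MCP-1 level quantified by ELISA 24 h after dosing.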 To be noted: primary human coronary artery smooth muscle cells; actives raise or lower the signal.

Assay [15] can be described thus: BSK_CASM3C_Proliferation: Cell Proliferation Assessment in the BioMAP Diversity Plus: CASM3C Assay (AID 2283047).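 Further: sulforhodamine B total protein stain as relative cell number at 560 nm; sub-confluent cells exposed 48 h before staining; fitted both ways against DMSO so gain or loss of cell number.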 As to conditions: primary human coronary artery smooth muscle cells.
Read-out in assay [16]: Monokine induced gamma interferon (MIG), CXCL9 (gene 4283)
Briefly: BSK_CASM3C_MIG: BioMAP Diversity Plus: CASM3C Assay for Monokine induced gamma interferon (MIG) Biomarker Activity (AID 2283048).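 Further: MIG protein level measured by ELISA.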 As to conditions: primary human coronary artery smooth muscle cells; actives raise or lower the signal.

Read-out in assay [17]: serum amyloid A (SAA), SAA1 (gene 6288)
Briefly: BSK_CASM3C_SAA: BioMAP Diversity Plus: CASM3C Assay for serum amyloid A (SAA) Biomarker Activity (AID 2283049).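 Further: SAA protein level quantified by ELISA.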 To be noted: primary human coronary artery smooth muscle cells; actives raise or lower the signal.

Assay [18] in a line: BSK_CASM3C_SRB: Viability Assessment in the BioMAP Diversity Plus: CASM3C Assay (AID 2283050).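 Further: total protein by SRB staining as cytotoxicity measure in parallel cultures.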 As to conditions: primary human coronary artery smooth muscle cells.
Read-out in assay [19]: Transforming growth factor beta 1 (TGFb1), TGFB1 (gene 7040)
Kind of assay: BSK_BE3C_TGFb1: BioMAP Diversity Plus: BE3C Assay for Transforming growth factor beta 1 (TGFb1) Biomarker Activity (AID 2283036;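 on outcome: TGF-b1 protein level measured by ELISA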). As to conditions: primary human bronchial epithelial cells; actives raise or lower the signal. An outline of the steps:
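Primary human lung bronchial epithelial cells; compound exposure 24 h; TGF-b1 by ELISA; bidirectional fit, DMSO baseline. Parallel SRB total-protein staining for cytotoxicity.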

Molecules are shown by their SMILES. “And” between values parts separate entries of the source, which are not always exact repeats. Identical values can stand only once. Some compounds were tested as several samples or in several runs, with calls that do not always agree. The source made the active and inactive calls. How the source made its calls: active means hit-call score of the fitted dose curve at least 0.9, where 1 is the maximum; inactive means score below 0.9.

Usually AC50 stands for the concentration at which the activity in the assay is half-maximal. On to `O=C(O)C(F)(F)OC(F)(F)C(F)(F)OC(F)(F)C(F)(F)OC(F)(F)C(F)(F)C(F)(F)C(F)(F)F`, for which the AC50 in assay [1] was 47.7 µM (active); in assay [2], 3.73 µM (active) and 3.7 µM (active); in assay [3], 48.4 µM (active) and 50.2 µM (active); in assay [4], 4.58 µM (active) and 4.77 µM (active); in [5] it was 4.78 µM (active) and 4.58 µM (active); in [6], 3.94 µM (active) and 3.9 µM (active). In addition, the AC50 in assay [7] was 5.83 µM (active) and 5.88 µM (active); in [9], 4.98 µM (active) and 4.8 µM (active); in assay [12] it was 48.1 µM (active); in assay [13], 46.1 µM (active) and 55.2 µM (active); in [15], 51.1 µM (active) and 56.6 µM (active); in assay [17] it was 43.5 µM (active). Moreover, the AC50 in assay [18] is 55.1 µM (active) and 45.3 µM (active). Besides, the result in assay [1], in assay [8], in assay [10], in assay [11], in assay [12] and in [14] was inactive. The outcome in assay [16] and in [17] was inactive.

Consider `Cc1[nH]nc2c1N=C(c1ccccc1Cl)c1cc([N+](=O)[O-])ccc1N2`, for which the AC50 in assay [1] was 2.43 µM (active); in [2], 10.3 µM (active); in assay [3], 2.56 µM (active); in assay [4], 19.3 µM (active); in assay [19] it was 21.6 µM (active); in assay [5] it was 1.62 µM (active). For the same compound, the AC50 in [9] is 20 µM (active); in [11], 8.7 µM (active); in [12], 0.581 µM (active); in [15], 807 nM (active); in [16] it was 7.47 µM (active); in assay [17] it was 0.641 µM (active). The outcome in [6], in assay [7], in assay [8], in assay [10], in [13] and in [14] was inactive. In addition, in assay [18], the result was inactive.

Regarding `CCCCCCCCCCCCCCC`, the result in assay [1], in [2], in [3], in [4], in assay [19] and in [5] was inactive. Further, the result in assay [6], in assay [7], in assay [8], in assay [9], in [10] and in assay [11] was inactive. For the same compound, the outcome in [12], in assay [13], in [14], in assay [15], in [16] and in assay [17] was inactive. The result in [18] was inactive.

Take `CC(=O)Nc1ccc(O)cc1`: the outcome in [1], in assay [2], in assay [3], in assay [4], in assay [19] and in assay [5] was inactive. The outcome in [6], in [7], in [8], in [9], in assay [10] and in [11] was inactive. In addition, the outcome in assay [12], in assay [13], in assay [14], in assay [15], in assay [16] and in [17] was inactive. Also, the result in assay [18] was inactive.

Take `O=C(O)CCC(F)(F)C(F)(F)C(F)(F)C(F)(F)C(F)(F)C(F)(F)F`: the outcome in [1], in assay [2], in assay [3], in [4], in assay [5] and in [6] was inactive. For the same compound, the result in assay [7], in assay [8], in [9], in assay [10], in assay [11] and in assay [12] was inactive. Moreover, the result in [13], in assay [14], in assay [15], in [16], in assay [17] and in assay [18] was inactive.

On to `O=C1c2ccc(O)c(O)c2C(=O)c2c(O)ccc(O)c21`, for which the outcome in assay [1], in assay [2], in assay [3], in assay [4], in assay [19] and in [5] was inactive. The outcome in assay [6], in assay [7], in [8], in assay [9], in assay [10] and in [11] was inactive. In addition, the result in assay [12], in assay [13], in [14], in assay [16], in [17] and in assay [18] was inactive. Besides, the AC50 in assay [15] was 4.1 nM (active).
